system: PIKFYVE; settings: concentration: 1 μM, replicates: in singlicate; n = 1
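Note: KINOMEscan kinase panel screen.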

Row | Compound | %Inh [%]
1 | FC(F)(F)c1ccc(/C=C/c2cncnc2Nc2ccc3[nH]c(Cc4ccccc4)nc3c2)cc1 [GW709199] | 8
2 | O=C(Nc1cccc(-c2nn3ccccc3c2-c2ccnc(Nc3cccc(F)c3)n2)c1)c1c(F)ccc(F)c1Cl [GSK357952] | 0
3 | O=C(Nc1ccccc1F)NC1CCN(c2ccnc(Nc3ccc(F)cc3)n2)CC1 [GSK1379800] | 0
4 | Cc1occc1-c1ncc(OC[C@@H](N)Cc2c[nH]c3ccccc23)cc1-c1ccc2[nH]nc(C)c2c1.O=C(O)C(F)(F)F [GSK682037] | 0
5 | C[C@@H]1CC[C@@H](C(=O)Nc2ccccc2)CN1c1cc(-c2ccc3c(N)n[nH]c3c2)nc(N)n1 [GSK2286062] | 0
6 | Cl.NC(=O)c1cccc(Nc2nccc(Nc3ccc(Oc4c(Cl)cccc4Cl)c(Cl)c3)n2)c1 [GW659009] | 0
7 | Cc1ccc(C(=O)Nc2ccc(Nc3ccnc4cc(-c5nccs5)ccc34)cc2O)cc1.Cl [GW494702] | 0
8 | CNC(=O)c1ccccc1Nc1nc(Nc2ccc(N3CCOCC3)cc2)ncc1Cl.Cl [GSK1576028] | 53
9 | COc1cc(Nc2nccc(-c3c(-c4cccc(NC(=O)c5c(F)cccc5F)c4)nn4ccccc34)n2)cc(OC)c1OC [GSK323521] | 0
10 | Nc1ncnc2c1nc(-c1ccccc1)n2-c1ccccc1 [SKF-97293] | 20
11 | Fc1ccc(-c2ncn(C3CCNCC3)c2-c2ccnc(Oc3ccc(-c4ccccc4)cc3)n2)cc1 [SB-245391] | 15

Reference: PMC5540273 (PLoS ONE, 2017)
